EBV gp42 inh: Epstein-Barr virus gp42 inhibitors, primary screen, biochemical, uHTS, fluorescence polarization | Glycoprotein 42 (Epstein-Barr virus (strain AG876)), Q1HVG2 | Fluorescence polarization binding assay, mP read-out | inhibition, % (tested at 21.74 µM) | 220,000 tested, 0.42% active; in the data active = inhibition above about 50%
Target sequence (Q1HVG2 whole entry, looked up): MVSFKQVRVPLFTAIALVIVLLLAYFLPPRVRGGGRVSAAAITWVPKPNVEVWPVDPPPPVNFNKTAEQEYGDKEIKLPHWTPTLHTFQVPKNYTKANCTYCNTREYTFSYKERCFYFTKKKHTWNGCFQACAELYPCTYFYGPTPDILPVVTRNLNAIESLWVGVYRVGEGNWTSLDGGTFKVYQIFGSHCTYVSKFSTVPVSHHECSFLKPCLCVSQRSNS
eLon inh: inhibitors of E. coli Lon protease, primary screen, biochemical, fluorescence polarization; P0A9M0; purified E. coli Lon protease; inhibition, % at 7.94 µM; 360,000 tested, 0.42% active; in the data active = inhibition above about 13%, passing the limit was not always enough;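 also: 0% = enzyme with probe and DMSO and 100% = no enzyme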
MCL1-BIM inh: inhibitors of MCL1 binding to BIM-BH3, primary screen, biochemical, fluorescence polarization; Induced myeloid leukemia cell differentiation protein Mcl-1 (Homo sapiens), Q07820; GST-MCL1 / FITC-Bim-BH3 fluorescence polarization; inhibition, % at 10.9 µM; 320,000 tested, 0.68% active; AID 2057, 2009;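 active = inhibition above the mean inhibition of all tested compounds plus 3 SD, set per campaign, cut at about 40% in these data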;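 also: 0% = DMSO wells and 100% = unlabeled Bim-BH3 peptide control; higher means more loss of mP so more displacement of Bim peptide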
Bcl-xL primary: inhibitors of human Bcl-xL, primary screen, biochemical, fluorescence polarization, HTS; 320,000 tested, 0.7% active; Bcl-2-like protein 1 (Homo sapiens), Q07817; inhibition, % at 10.9 µM; GST-Bcl-xL / FITC-Bim BH3 peptide fluorescence polarization; AID 2129, 2009;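 active = inhibition above the mean of all tested compounds plus 3 SD, cutoff set per campaign, cut at about 30% in these data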;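 also: 0% = DMSO wells and 100% = unlabeled Bim-BH3 peptide competitor; inhibitors lower millipolarization by displacing the labeled peptide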
Target sequence (Q07817 whole entry, looked up): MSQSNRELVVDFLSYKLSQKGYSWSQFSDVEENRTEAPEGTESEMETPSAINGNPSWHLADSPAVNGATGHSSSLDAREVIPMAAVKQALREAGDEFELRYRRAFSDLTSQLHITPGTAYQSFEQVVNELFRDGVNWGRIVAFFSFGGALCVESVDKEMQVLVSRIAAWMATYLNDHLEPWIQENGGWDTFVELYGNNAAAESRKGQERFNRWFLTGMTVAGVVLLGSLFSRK
GLD-1 TGE inh: GLD-1/TGE RNA complex disruptors, primary screen, biochemical, fluorescence polarization; inhibition, % at 5.96 µM; AID 2280, 2010; purified GLD-1 + fluorescein TGE RNA; 320,000 tested, 0.44% active;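 active = percent inhibition above a per-plate cutoff, the plate mean of test compounds plus 3 SD, cut at about 30% in these data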;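 also: 0% = DMSO wells with GLD-1 and probe and 100% = wells lacking GLD-1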
MEX-5 binding: MEX-5 zinc finger RNA-binding disruptors – biochemical, C. elegans, fluorescence polarization, MLPCN library, primary screen. MEX-5/FITC-TCR2 RNA binding; hits give low values. activity score (negative = inhibition of binding), % at 10 µM. 300,000 tested, 0.38% active;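 active = inhibition past about -25% in most replicates, and total fluorescence under double the plate's negative control median, limit read from the data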;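 also: 0% = DMSO and -100% = 5 µM competing unlabeled TCR2 RNA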
* = called active by the depositor; i = inactive; · = no result given; + = active, no number. Most compounds without a hit are left out; they make up all but 1.5% or so of the library.

SMILES | EBV gp42 inh | eLon inh | MCL1-BIM inh | Bcl-xL primary | GLD-1 TGE inh | MEX-5 binding
CCN(CC)C(=O)CSc1nc2c(sc(=S)n2CC)c(=O)n1-c1ccccc1 | 4 | -12 | 9 | 3 | -2 | 2
Cc1ccc(OCCC(=O)OCC(=O)N2CCN(S(=O)(=O)c3ccc(C)cc3C)CC2)cc1 | · | -4 | -2 | -5 | 2 | 0
COC(=O)C1=C(C)NC(=O)/C1=C\c1cccs1 | -2 | -6 | -9 | 4 | 2 | -3
CCCCN1C(=O)/C(=C/C=C2\SCCN2C)SC1=S | -273 | i | · | · | · | 16
O=c1cc(-c2ccccc2)nc2c(-c3ccccc3)c(C(F)(F)F)[nH]n12 | 60* | 5 | -1 | 1 | 9 | -2
O=C(c1ccc2c(c1)CCN2S(=O)(=O)c1ccccc1)N1CCN(c2ccccc2)CC1 | · | -15 | 7 | 4 | 10 | 1
O=C(Nc1ccc(O)c(-c2nc3ccccc3s2)c1)c1cccs1 | -10 | 6 | 1 | 5 | 2 | -2
Cc1oc(C)c2c(=O)ccc3c(c12)OC(N)=C(C#N)C3c1ccccc1 (centres undefined) | -14 | -10 | 39 | 32* | 9 | -7
COc1ccc2nc(N3C(=O)/C(=C/c4ccc(Cl)cc4)NC3=S)sc2c1 | 54* | -115 | · | · | · | ·
Cc1ccc(-n2nnc(-c3nccn3C)n2)cc1 | -11 | 2 | 16 | 8 | -1 | 0
COC(=O)C1=C(C)N=C2SC(C#N)=C(N)N2C1c1cccc(OC)c1 (centres undefined) | -21 | -7 | -5 | 0 | 0 | -28*
COc1ccc(C=C2C(=O)OC(C)(C)OC2=O)cc1OC | -4 | 5 | 1 | 3 | -1 | -50*
CCCOC(=O)C1=C(C)N(C)C(=O)NC1c1cc2c(cc1[N+](=O)[O-])OCO2 (centres undefined) | -23 | 2 | 45* | 43* | 15 | -3
CCCC(C)(C)C(=O)N1CCC1(C)C(=O)Nc1ccc2c(c1)OCCO2 (centres undefined) | · | 0 | · | · | · | ·
CCCCN1C(=O)/C(=C/C=C2\N(C)c3ccccc3C2(C)C)SC1=S | + | · | -59 | -43 | 11 | ·
COC(=O)c1cc(NC(=O)c2cccc(C(F)(F)F)c2)c(=O)oc1C | -2 | -4 | 0 | -4 | 3 | 1
COc1ccc(CCN2CC(C(=O)OCC(=O)NC(C)c3cccc(Cl)c3)CC2=O)cc1OC (centres undefined) | · | 8 | -11 | -12 | -2 | ·
CC1(C)Oc2ccc3ccc(=O)oc3c2CC1O (centres undefined) | · | 5 | -7 | -2 | -3 | -2
O=C(O)C1Nc2c(O)cccc2C2C=CCC12 (centres undefined) | 108* | 9 | 90* | 62* | 3 | ·
CNC(=O)/C(C#N)=C/c1ccc(-c2nc3ccccc3s2)o1 | 10 | -10 | 11 | 10 | 6 | -67*
Cn1c(/N=C/c2c(O)ccc3ccccc23)nc2ccccc21 | 157* | 3 | 34 | 36* | 5 | ·
COC(=O)CNc1ccc2c(c1)OCO2 | -2 | -10 | 30 | 31* | 15 | -7
CC1(C(=O)NS(=O)(=O)c2ccc3ccccc3c2)CCN1C(=O)Cc1ccc(-c2ccccc2)cc1 (centres undefined) | · | 8 | · | · | · | ·
CCOC(=O)C1=C(C)OC(N)=C(C#N)C1c1cc2cc(C)ccc2nc1N1CCCCC1 (centres undefined) | 33 | -6 | 36 | 33* | 22 | -7
Cc1ccccc1NS(=O)(=O)c1ccc(OCC(=O)NCc2ccccn2)cc1 | 9 | -3 | 11 | 4 | 7 | 0
SMILES | EBV gp42 inh | eLon inh | MCL1-BIM inh | Bcl-xL primary | GLD-1 TGE inh | MEX-5 binding
Cc1ccc(NC(=S)N/N=C2\CC(C)(C)Oc3ccc(O)cc32)cc1 | -14 | 2 | 8 | 2 | 5 | -3
COc1ccc(CCNC(=O)c2c(C)nc3ccccn23)cc1 | -14 | 5 | -4 | 1 | 2 | -3
O=C(CC(=O)N/N=C/c1c(Cl)cccc1Cl)NCc1cccnc1 | · | 9 | 1 | 1 | -2 | -1
O=C(NCc1cccc(Cl)c1)c1cnccn1 | 39 | 9 | 46* | 45* | 25 | -4
CCCc1nnc(SCC(=O)NC2CCCCC2)n1CCOC | · | -6 | 1 | 3 | -1 | 2
O=C(NCC1CCCO1)C1CCN(S(=O)(=O)Cc2ccccc2)CC1 (centres undefined) | 6 | 0 | -1 | 2 | 151* | 2
O=C1c2cc(Cl)ccc2-c2c(O)cc(Cl)cc21 | · | -29 | · | · | · | ·
COc1cc(-c2ccc(Nc3ccccc3C(=O)O)c(OC)c2)ccc1Nc1ccccc1C(=O)O | 69* | 1 | · | · | · | ·
Oc1nc(Nc2ccc(F)cc2)sc1/C=C1\C=Nc2ccccc21 | -1 | 2 | -11 | -9 | -31 | 10
Cc1nn(-c2ccccc2)c(C)c1NC(=O)COC(=O)c1ccccc1OC(F)F | · | 3 | 2 | 2 | 0 | -1
Cc1ccc(C(C)C)c(OCC(=O)Nc2cccc(S(=O)(=O)NC3=NCCCCC3)c2)c1 | · | -2 | -1 | 1 | 0 | -1
O=C(/C=C/c1ccco1)NC(=S)NNC(=O)c1ccco1 | -16 | -3 | 13 | 5 | 0 | -26*
O=C(CCl)c1cc2c3c(c1)CC(=O)N3CCC2 | · | -4 | 9 | 7 | 4 | -1
O=S(=O)(Nc1ccc(O)c2ccccc12)c1ccc(Br)cc1 | · | · | 18 | 13 | 7 | -27*
CCSc1cc(N2CCCC2)nc(-c2ccccc2Cl)n1 | 60* | 3 | -7 | 1 | 1 | -1
O=c1oc2ccccc2nc1/C=C(\O)c1ccc(Br)cc1 | 64* | 9 | -5 | -5 | 0 | -1
CCCCC1=CC2=CC(=O)C(C)(OC(=O)CC)C(=O)C2=CN1C(CO)CO (centres undefined) | -4 | -7 | 16 | 13 | 17 | 2
COC(=O)c1cccc(-n2c(=O)n(Cc3ccccc3)c(=O)c3[nH]cnc32)c1C | · | 4 | 1 | 0 | 2 | 0
Cc1cccc(NC(=S)N2CCCN(c3ncccc3[N+](=O)[O-])CC2)c1 | -20 | -4 | 8 | 3 | 5 | -1
Nc1ccc2c(c1Cl)C(=O)c1ccc(N)c(Cl)c1C2=O | 76* | 0 | · | · | · | -3

High-throughput results deposited in PubChem BioAssay by several laboratories.
